For 40 compounds, cell viability activity results are on record in the supplement of paper PMC9177965.

Where “and” joins values, the source holds several entries; their conditions need not be identical. Equal values may be shown once.

The test system of the assay is HT29 RNF43 G659fs (RNF43 659mut, CRISPR-edited). Kind of assay: cell viability activity relative to DMSO (negative = inhibition); higher = more viable cells (less growth inhibition). The settings on record: 5 µM; 96 h. As for the experimental part:
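Broad Repurposing Library primary screen at a single dose of 5 uM. HT29 sg-Ctrl and HT29 RNF43 G659fs CRISPR-edited isogenic cells were seeded at 2500 cells/well in 384-well plates in duplicate and treated for 96 h. Viability was read by CellTiter-Glo and reported as % activity relative to DMSO, with MG132 as the positive control (negative = growth inhibition).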
As to `CC(C)(C)c1ccc(C(=O)CCCN2CCC(OC(c3ccccc3)c3ccccc3)CC2)cc1`, the cell viability activity was -79.7%. With `CNC(=O)c1ccccc1Nc1nc(Nc2ccc(N3CCOCC3)cc2OC)ncc1Cl`, the cell viability activity is -73.1%. Regarding `Cc1ccc(S(=O)(=O)C=CC#N)cc1`, the cell viability activity was -98.8%. As to `CC(C)(C)c1cnc(CSc2cnc(NC(=O)C3CCNCC3)s2)o1`, the cell viability activity was -81.8%. Consider `CCC1=C[C@@H]2CN(C1)Cc1c([nH]c3ccccc13)[C@@](C(=O)OC)(c1cc3c(cc1OC)N(C)[C@H]1[C@@](O)(C(=O)OC)[C@H](OC(C)=O)[C@]4(CC)C=CCN5CC[C@]31[C@@H]54)C2`, for which the cell viability activity was -62.4%. For `Cc1ccc(C(=O)Nc2ccc(Oc3cc4cnn(C)c4cc3-c3cn[nH]c3)c(F)c2)c(=O)n1-c1ccc(F)cc1`, the cell viability activity was -41.5%. For the compound `CCCCCCCC(=O)N[C@H](CN1CCCC1)[C@H](O)c1ccc2c(c1)OCCO2`, the cell viability activity was -40.1%. Turning to `CN1CCN(c2ccc(OC(F)(F)F)c(Nc3ncc4c(n3)-c3c(c(C(N)=O)nn3CCO)CC4)c2)CC1`, the cell viability activity was -69%.

Take `Cc1cccc(Nc2nc(-c3ccncc3)cs2)c1`: the cell viability activity is -85.7%. The figure for `CN(C)CCOc1ccc(-c2nc(-c3ccc4c(c3)CC/C4=N\O)c(-c3ccncc3)[nH]2)cc1` is -28.5%; for `CCCS(=O)(=O)Nc1ccc(F)c(C(=O)c2c[nH]c3ncc(-c4ccc(Cl)cc4)cc23)c1F` it is -35.4%; for `CCC(=O)N1CCN(c2ccc(-n3c(=O)ccc4cnc5ccc(-c6cnc7ccccc7c6)cc5c43)cc2C(F)(F)F)CC1` it is -56.6%. The same measure for `CCN(CC)CCNC(=O)c1ccc(NC(C)=O)cc1`: -53.2%; for `COc1cccc2c1C(=O)c1c(O)c3c(c(O)c1C2=O)C[C@@](O)(C(C)=O)C[C@@H]3O[C@H]1C[C@H](N)[C@H](O)[C@H](C)O1`: -97.7% and -94% and -93.6%; for `COc1cccc2cc(-c3nc([C@H]4CC[C@H](C(=O)O)CC4)n4ncnc(N)c34)[nH]c12`: -50.5%. The same measure for `NC(=O)Nc1cc(-c2cccc(F)c2)sc1C(=O)N[C@H]1CCCNC1`: -79.6%; for `CNC(=O)c1cccc(-c2ccc3c(N4CCOC[C@@H]4C)nc(N4CCOC[C@@H]4C)nc3n2)c1`: -62.5%; for `CC(C)OC(=O)OCOP(=O)(CO[C@H](C)Cn1cnc2c(N)ncnc21)OCOC(=O)OC(C)C`: -26.8%.

For `Cn1cc(CNCC2CCN(c3ncc(C(=O)NO)cn3)CC2)c2ccccc21`, the cell viability activity was -95.9%. Regarding `Cc1nc(Nc2ncc(C(=O)Nc3c(C)cccc3Cl)s2)cc(N2CCN(CCO)CC2)n1`, the cell viability activity was -65.9%. Regarding `O=C(CCCCCN1C(=O)c2cccc3cccc(c23)C1=O)NO`, the cell viability activity is -79.1%. Consider `CN(C)C(=S)SC(=S)N(C)C`, for which the cell viability activity was -30.9%. The figure for `O=C(NOCC1CC1)c1ccc(F)c(F)c1Nc1ccc(I)cc1Cl` is -66.2%; for `COc1cc([C@@H]2c3cc4c(cc3[C@@H](O[C@@H]3O[C@@H]5CO[C@@H](c6cccs6)O[C@H]5[C@H](O)[C@H]3O)[C@H]3COC(=O)[C@H]23)OCO4)cc(OC)c1O` it is -84.4% and -59.9%; for `CCCCCCCCc1ccc(CCC(N)(CO)CO)cc1` it is -97.8%. Turning to `COC(=O)C1=C(C#N)NC(C)=C(C(=O)OC(C)C)C1c1cccc([N+](=O)[O-])c1` (stereo not given), the cell viability activity was -44.7%. As for `O=C(c1cn(Cc2cncn2Cc2ccc(Br)cc2)cc1-c1cccc2ccccc12)N1CCOCC1`, the cell viability activity was -42.8%.

With `CC[C@H](CC#N)OC(=O)N[C@@H](C)c1cccc(NC(=O)Nc2ccc(-c3cnco3)c(OC)c2)c1`, the cell viability activity was -66.2%. In the case of `CO[C@@H](C)Cn1c(=O)n(C)c2cnc3ccc(-c4cncc(C(C)(C)O)c4)cc3c21`, the cell viability activity is -81.7%.

Take `CN1CC[C@H](c2c(O)cc(O)c3c(=O)cc(-c4ccccc4Cl)oc23)[C@H](O)C1`: the cell viability activity was -83.4%.

Take `CCc1nc(C(N)=O)c(Nc2ccc(N3CCC(N4CCN(C)CC4)CC3)c(OC)c2)nc1NC1CCOCC1`: the cell viability activity is -46.8%. In the case of `Oc1ccc(CC2NCCc3cc(O)c(O)cc32)cc1` (stereo not given), the cell viability activity was -63.7%. For the compound `CC(C)C[C@H](NC(=O)[C@H](CCc1ccccc1)NC(=O)CN1CCOCC1)C(=O)N[C@@H](Cc1ccccc1)C(=O)N[C@@H](CC(C)C)C(=O)[C@@]1(C)CO1`, the cell viability activity is -97.1%.

Take `CC(C)C[C@H](NC(=O)[C@@H](NC(=O)c1cccc(-c2ccccc2)n1)[C@@H](C)O)B(O)O`: the cell viability activity was -95.1%. As to `COc1cccc2c1C(=O)c1c(O)c3c(c(O)c1C2=O)C[C@@](O)(C(=O)CO)C[C@@H]3O[C@H]1C[C@H](N)[C@H](O)[C@H](C)O1`, the cell viability activity is -94% and -83.9%. The same measure for `CC(C)C[C@H](NC(=O)[C@H](Cc1ccccc1)NC(=O)c1cnccn1)B(O)O`: -94.1%; for `CNC(=O)c1nn(C)c2c1C(C)(C)Cc1cnc(Nc3ccc(N4CCN(C)CC4)cc3)nc1-2`: -66.2%.

Regarding `Fc1cc(-c2cccc3ncc(-c4cnn(C5CCNCC5)c4)nc23)cc(F)c1CN1CCOCC1`, the cell viability activity is -93.7%. For the compound `CN1CCC(CNc2ccc3ncc(-c4cccc(OC(F)(F)F)c4)n3n2)CC1`, the cell viability activity is -53%. On to `CCN(CC)CCCCNc1ncc2cc(-c3c(Cl)cccc3Cl)c(NC(=O)NC(C)(C)C)nc2n1`, for which the cell viability activity is -49.6%.
